# Sampled rows, rich in hits. Any-hit rate of the full collection: about 3.1%.
# p53null 32C kill: qHTS Screen for Compounds that Selectively Target Cancer Cells with p53 Mutations: Cytotoxicity of p53 Null Cells at the Permissive Temperature; H1299-neo p53 null cells, ATP luminescence, 24 h, 32C; Potency, µM (highest dose often 46.1 µM), without a hit: at the top dose activity change, negative = cytotoxicity, actives largely listed as cytotoxic; hit rate 0.62% among 55,000; AID 903, 2007;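 also: 0% = DMSO only and -100% = full killing by 100 µM tamoxifen; nearly all actives have a fitted effect of over 55% in size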
#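 Cytotoxicity: H1299-neo (no p53), 32C, 24 h treatment. Concentrations up to 46 uM. Readout cellular ATP, luminescence. Normalization to DMSO basal and tamoxifen 100 uM maximal kill.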
# S16 viability: Cell viability qHTS assay in S16 Pmp22-F2sN cells. S16 Pmp22-F2sN Schwann cells viability, CellTiter-Glo, 24 h. Potency, µM (top dose mostly 57.5 µM), for inactives: at the highest dose activity change, negative = cytotoxicity, usual class: cytotoxic. hit rate 0.48% among 43,000; also: nearly all actives have a fitted effect of over 65% in size
#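 S16 Schwann cells carrying the Pmp22-F2sN reporter, seeded in 1536-well format, were exposed to library compounds for 24 h at 37C. Viability was read as CellTiter-Glo luminescence after 15 min at room temperature.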
# OvCa metastasis: Primary qHTS assay for Inhibitors of ovarian cancer metastasis using an organotypic tumor microenvironment (TME) model; SKOV3ip1-GFP adhesion/invasion on 3D omental model, fluorescence; Potency, µM (titrated, usually from 45.8 µM), for inactives: top-dose activity change, negative = inhibition, hits mostly inhibitors; hit rate 0.1% among 46,000; AID 1963576, 2024;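 also: plate controls were DMSO wells for no effect and tomatine positive control wells for full effect; nearly all actives have a fitted effect of over 65% in size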
#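 Adhesion/invasion was scored as fixed GFP-labeled SKOV3ip1 cell counts (488/509 nm), normalized to DMSO and tomatine controls. Cancer cells in serum-free medium, with four compound doses (0.36-46 umol/L), sat 2 hr at RT then 16 hr at 37 C on a 48 hr fibroblast/mesothelial/ECM culture.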
# pS6 MEF inh: Acumen qHTS Assay for Inhibitors of the mTORC1 Signaling Pathway in MEF (Tsc2-/-, p53-/-) Cells: Sytravon. Tsc2-/- p53-/- MEF, phospho-rpS6 immunofluorescence/PI, 24 h. Potency, µM (doses to about 38.3 µM), for the others: at the highest dose activity change, negative = inhibition, usual class: inhibitors. hit rate 0.78% among 44,000;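 also: plate controls were DMSO for no effect and rapamycin for full effect; nearly all actives have a fitted effect of over 50% in size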
#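 Plate MEFs (Tsc2-/-, p53-/-, empty vector) in DMEM/10% FBS; after 24 h add compound, incubate 24 h at 37 degree Celsius; fix in PFA/TX-100, block, stain phospho-rpS6 and 10 uM PI; scan at 488 nm; report % positive cells.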
# PMP22 txn: Cell-based coincidence reporter assay to measure PMP22 gene transcription in S16 Pmp22-F2sN cells - Primary screen | S16 Pmp22-F2sN Schwann cells (luciferase reporters placed in the Pmp22 gene), FLuc/NLuc coincidence luminescence, 24 h | Potency, µM (titrated, usually from 57.5 µM), without a hit: at the top dose activity change, negative = inhibition, hits mostly inhibitors | hit rate 2% among 43,000 | AID 1508649, 2021; active = clear falling dose curves in both reporters; inconclusive = both reporters move, but less clearly or upward; inactive = either reporter flat; the % is the NLuc reporter signal
#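 Reporter cells (S16 Pmp22-F2sN, 500–1,000 per well) exposed to compounds for 24 h, 37C, 5% CO2; lysis with FLuc read after 10 min, then Stop&Glo and NLuc read after 10 min.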
# p53null 39C kill: qHTS Screen for Compounds that Selectively Target Cancer Cells with p53 Mutations: Cytotoxicity of p53 Null Cells at the Nonpermissive Temperature; Potency, µM (highest dose often 46.1 µM), for the others: at the top dose activity, negative = cell killing, usual class: cytotoxic; H1299 p53-null (neo) cells, 39C, ATPlite viability, 24 h; hit rate 0.97% among 55,000;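 also: 0% = DMSO only and -100% = full killing by 100 µM tamoxifen; nearly all actives have a fitted effect of over 50% in size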
#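 Following overnight plating at 37C (600 cells/well), H1299-neo or H1299-p53A138V cells are dosed up to 46 uM. Incubation lasts 24 hr at 39C before ATP detection.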
# * = called active by the depositor; i = inactive; u = inconclusive; x = not tested or not shown. Unless noted, calls follow the shape of the dose curve; as a rule, active = well fitted curve in the direction sought with a large enough effect; inconclusive = small, poorly fitted or top-dose-only effect, or another doubt; inactive = no such curve, though single readings can be large; an effect the other way counts as inactive or inconclusive. Unless noted, % is scaled to controls: 0 for no effect and ±100 for the full control effect; potency is read from the fitted curve at half-maximal effect.
SMILES,p53null 32C kill,S16 viability,OvCa metastasis,pS6 MEF inh,PMP22 txn,p53null 39C kill
CC(Nc1oc(-c2ccc(COc3ccccc3)o2)nc1C#N)c1ccccc1 (centres undefined),-9%,-8%,u,15µM*,u,u
CCCOCc1cc(CN2CCN(c3cccc(Cl)c3)CC2)c(O)c2ncccc12,-24%,u,u,u,u,0.32µM*
Cc1cccc(N2CCN(c3ncnc4c3nc3n4CCCCC3)CC2C)c1 (centres undefined),-3%,8.9µM*,u,9.3µM*,4.4µM*,u
CO[C@@H]1C(N(C)C(=O)c2ccccc2)C[C@H]2O[C@]1(C)n1c3ccccc3c3c4c(c5c6ccccc6n2c5c31)C(=O)NC4=O (some centres undefined),x,x,-8%,x,x,x
CC1Cc2cc(S(=O)(=O)NCCc3ccc(Cl)cc3)ccc2N1C(=O)C1CCC1 (centres undefined),11%,x,1%,-7%,x,-28%
COCCN1C(=O)c2[nH]nc(-c3ccccc3O)c2C1c1ccc(Cl)c(Cl)c1 (centres undefined),51%,u,u,0%,u,16µM*
CC(=O)OCC(=O)[C@@]12N=C(C)O[C@H]1C[C@H]1[C@@H]3CCC4=CC(=O)C=C[C@]4(C)[C@@H]3[C@@H](O)C[C@@]12C,x,x,17%,x,x,x
COc1ccc(F)cc1S(=O)(=O)Nc1cccc(-c2ccc(N3CCC(C)CC3)nn2)c1,u,x,-9%,-4%,x,u
COCc1nc2ccccc2n1Cc1cccc(C)c1,-7%,15%,4%,-1%,-20%,-15%
Cc1cccc(NC(=O)CSc2ncc(-c3ccc(Br)cc3)[nH]2)c1,-3%,-16%,-5%,-27%,-7%,20µM*
CCOc1ccccc1NC(=O)c1c(NC(=O)COc2ccc(Cl)cc2)sc2c1CCCCC2,14%,3%,3%,10%,-2%,13%
Cc1ccc(NC(=O)N2CCN(c3ccc(Cl)c(Cl)c3)CC2)cc1,5%,-30%,-3%,-20%,u,u
Cc1cc(C)c(NC(=O)C2CCN(c3nc4ccccc4n4cccc34)CC2)c(C)c1,14%,10%,-4%,15µM*,-18%,u
COc1nccc(-c2c(-c3ccc(F)cc3)ncn2C2CCNCC2)n1,x,x,19%,x,x,x
CCc1ccc(OCC(=O)Nc2ccc(Cl)c(-c3nc4cc(C)cc(C)c4o3)c2)cc1,-10%,x,i,-10%,x,28%
CCCCNC(=O)c1c(C)oc2ncn(CC(C)C)c(=O)c12,0%,u,1%,-20%,11µM*,3%
CC(=O)Nc1ccc(NC(=O)CCc2c(C)nc3c(c(C)nn3-c3ccc(C)cc3)c2C)cc1,-1%,3%,-10%,-2%,u,6.3µM*
Cc1ccc(Nc2c(-c3c[nH]c4ccccc34)nc3ccccn23)cc1,-26%,3%,4%,u,u,14µM*
Cc1ccc2nc(-c3sc4nc(C)ccc4c3N)[nH]c2c1,11µM*,x,x,x,x,10µM*
Cc1ccc(-n2c(=O)c3ccc(C(=O)NCc4ccco4)cc3n(Cc3ccc(Cl)cc3)c2=O)cc1,-11%,u,0%,12µM*,u,u
CCn1cc(C(=O)NCCc2ccc(C)cc2)c(=O)c2cc(S(=O)(=O)N3CCCCC3)ccc21,17%,8%,i,-14%,-8%,4%
OC[C@H]1O[C@@H](OCCc2ccc(O)cc2)[C@H](O)[C@@H](O)[C@H]1O,x,x,-7%,x,x,x

# Screening results from PubChem.
